S1P3 antagonist: antagonists of human S1P3 receptor | Q99500 | CHO S1P3 NFAT-BLA reporter, FRET fluorescence, antagonist mode | inhibition, % at 4.98 µM | 170,000 tested, 0.27% active;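 active = inhibition above the plate cutoff, the mean inhibition of test wells on that plate plus 3 SD, cut at about 28% in these data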;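 also: cells challenged with S1P at its EC80 of 0.8 µM; blue over green emission ratio from cleaved BLA substrate after 4 h stimulation; 0% = S1P-stimulated wells and 100% = unstimulated DMSO-only wells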
EP2 mod: modulates human prostaglandin E2 receptor EP2 signaling | P43116 | 260,000 tested, 0.83% active | induction, % at 25 µM | EP2-expressing cells, cAMP HTRF FRET, PGE2 co-stimulation;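 active = compounds whose cAMP rise, as percent of the full-agonist control response, exceeds 60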;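 also: rat C6 glioma line stably carrying human EP2 under a CMV promoter; the protocol text gives 20 µM as final concentration; 100% = response of wells given 1 µM PGE2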
Target sequence (P43116 whole entry, looked up): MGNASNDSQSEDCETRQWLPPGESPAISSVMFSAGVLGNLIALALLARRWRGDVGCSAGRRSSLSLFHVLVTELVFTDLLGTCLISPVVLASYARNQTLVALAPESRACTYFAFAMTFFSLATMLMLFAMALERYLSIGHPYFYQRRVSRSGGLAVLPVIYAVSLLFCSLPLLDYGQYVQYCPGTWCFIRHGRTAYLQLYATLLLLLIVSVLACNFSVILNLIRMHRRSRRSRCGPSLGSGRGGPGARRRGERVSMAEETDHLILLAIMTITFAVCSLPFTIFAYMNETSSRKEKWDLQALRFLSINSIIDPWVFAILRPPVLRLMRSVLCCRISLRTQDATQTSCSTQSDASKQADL
PGE2 EP2 inh: EP2 receptor (human) inhibition | P43116 | C6 glioma cells expressing human EP2, cAMP TR-FRET; cells stimulated with saturating PGE2 | inhibition, % at 25 µM | 260,000 tested, 0.52% active | AID 1422;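 active = percent inhibition above 40 after rounding to a whole number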;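 also: rat C6 glioma host cells with rolipram phosphodiesterase inhibitor present; the protocol text gives 20 µM as final concentration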
S1P4 ag: agonists of human S1P4 receptor | O95977 | S1P4-expressing cell line, agonist reporter assay | activation, % at 4.98 µM | 220,000 tested, 0.35% active | AID 1509; in the data active = activation above about 11%;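 also: 0% = DMSO vehicle and 100% = reference agonist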
S1P4 antag: human S1P4 receptor antagonism; O95977; S1P4-expressing cells, antagonist mode, reporter read-out; inhibition, % at 4.98 µM; 220,000 tested, 0.26% active; in the data active = inhibition above about 29%;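 also: 0% = wells stimulated with agonist and 100% = vehicle wells without agonist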
S1P4 agonist cf: human S1P4 agonism, confirmation; shares compounds with S1P4 ag; activation, % at 4.98 µM; S1P4 agonist cell-based reporter assay; 740 tested, 7% active; in the data active = activation above about 12%;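 also: 0% = vehicle and 100% = full reference agonist response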
S1P1 ag: activates human S1P1, counter-screen for S1P4 agonists; shares compounds with S1P4 ag; S1P1 agonist cell-based assay, activation; activation, % at 4.98 µM; 740 tested, 4% active; AID 1563; in the data active = activation above about 21%;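 also: 0% = vehicle wells and 100% = reference agonist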
Active calls of the source: *; . = no result shown; ! = not active in a repeat. Most compounds without a hit are left out; they make up all but 1.9% or so of the library.

SMILES	S1P3 antagonist	EP2 mod	PGE2 EP2 inh	S1P4 ag	S1P4 antag	S1P4 agonist cf	S1P1 ag
CCc1cc2cc(C)c(C)cc2nc1SCC(=O)Nc1c(C)[nH]c(=O)[nH]c1=O	.	9	12	.	.	.	.
CCN(CC)c1ccc(/C=N/NC(=O)c2cc(C)nc3ccccc23)cc1	14	-18	7	3	-5	.	.
C=CCOC(=O)c1sc(NC(=O)COc2ccccc2)nc1C	.	13	9	.	.	.	.
Cc1nc(Sc2nnnn2C)c2c3c(sc2n1)CCC3	14	28	11	11*	-8	-5	-17
Cc1ccccc1-n1c(SCC(=O)N/N=C/C=C/c2ccccc2[N+](=O)[O-])nc2ccccc2c1=O	15	-1	6	14*	-15	-3	-12
COc1cccc(-n2nc(C(N)=O)c(O)cc2=O)c1	-21	40	1	-1	0	.	.
CCN(CC)S(=O)(=O)c1ccc(Cl)c(NC(=O)c2cc(Cl)cc(Cl)c2)c1	-5	9	7	1	-3	.	.
Cn1c(CNC(=O)OC(C)(C)C)nnc1SCc1c(Cl)cccc1Cl	6	4	2	56*	-5	-2	-11
O=C(c1ccccc1)c1ccccc1C(=O)N1CCN(C(=O)c2ccccc2)CC1	-18	14	12	0	6	.	.
COc1cccc(C2=NN(C(=O)c3ccc(C)o3)C(O)(C(F)(F)F)C2)c1 (centres undefined)	1	51	1	1	15	.	.
CCOC(=O)C/C(C)=N/NC(=O)COc1ccccc1C	-32	10	2	89*	-17	-1	-2
COC(=O)c1c(NC(=O)c2ccc3c(c2)OCO3)sc(C(=O)N2CCCCC2)c1C	.	24	17	.	.	.	.
COCCCn1c(=N)c(C(=O)NC2CCCCC2)cc2c(=O)n3ccccc3nc21	.	11	15	13*	-25	3	2
CC(C)c1nc(SCC(=O)Nc2ccc([N+](=O)[O-])cc2Br)n[nH]1	-3	-39	7	68*	-11	-2	3
CC1CCCCC1NC(=O)CCCn1c(=S)[nH]c2ccccc2c1=O (centres undefined)	-10	-34	8	-1	4	.	.
COc1ccc(NC(=O)c2cc(-c3ccccc3)nc3c2c(C)nn3-c2ccccc2)c(OC)c1	-15	34	7	24*	-8	-2	1
COCCCNC(=O)CN1C(=O)c2ccccc2C1=O	12	2	8	-1	-16	.	.
CN1CCN(Cc2c(O)ccc3cc(-c4ccccn4)c(=O)oc23)CC1	-4	28	3	18*	11	10	7
COc1cc(C2NC(=O)C(C#N)=C(Nc3cccc(C)c3)S2)ccc1O (centres undefined)	-8	-26	10	22*!	12	0	1
O=C(O)CCC(=O)Nc1ccccc1C(=O)N1CCN(c2ccc(Cl)cc2)CC1	2	18	6	122*	6	-2	0
CC(C)n1c(=N)c(C(=O)NCCc2ccccc2)cc2c(=O)n3ccccc3nc21	-18	-4	13	18*	-14	14*	36*
CNC(=O)CSCc1c(F)cccc1Cl	.	-9	8	-1	1	.	.
O=C(COc1ccc(CN2CCC(CO)C2)cc1)N1CCOCC1 (centres undefined)	.	27	7	.	.	.	.
O=C(O)c1ccc(N=c2oc3cc(O)ccc3cc2C(=O)NCc2ccccc2)cc1	-23	30	-1	38*	-37	4	3
O=C(CN1CCC(N2CCCCC2)CC1)Nc1ccc(F)cc1F	.	-11	3	.	.	.	.
SMILES	S1P3 antagonist	EP2 mod	PGE2 EP2 inh	S1P4 ag	S1P4 antag	S1P4 agonist cf	S1P1 ag
Cc1ccnc(N2CCCC(C(=O)Nc3ccc(C)c(F)c3)C2)n1 (centres undefined)	.	-49	8	.	.	.	.
Fc1ccc(-c2nnc3ccccn23)cc1	-5	1	4	29*	1	-2	2
Cc1cc(=O)[nH]c(N/N=C/c2c(O)n(-c3ccccc3)c(=O)c3ccccc23)n1	10	14	7	29*	0	-1	-4
COc1ccc(NC(=S)N(CCN(C)C)Cc2cc3cc(C)c(C)cc3[nH]c2=O)cc1	.	-65	11	.	.	.	.
CC(C)[C@@H](N)Cn1nnc2ccccc21	.	38	8	.	.	.	.
O=C(CN1N=C(c2ccccc2)Cn2c(cc3ccccc32)C1=O)NCc1ccco1	.	-38	5	.	.	.	.
CCOC(=O)CS(=O)(=O)c1ccc(O)cc1	5	9	7	22*	-10	-2	-1
O=C(CN1CCC(n2cnc3cccnc32)CC1)Nc1nccs1	.	-22	6	.	.	.	.
CC(=O)Nc1nc(SCc2ccc(Cl)cc2Cl)n[nH]1	.	1	9	12*	10	-2	-1
CCCN1CCCc2ccccc21	.	13	12	-1	3	.	.
COc1ccc(C2(NC(=O)c3noc(C)c3Cn3cccn3)CCCC2)cc1	.	-20	1	.	.	.	.
CC/C(=N\O)c1c(O)c2c(n(-c3ccccc3)c1=O)CCCC2	-50	28	14	22*	-8	-1	0
CCOc1ccccc1NC(=O)C1CC(=O)N(c2ccc(C)c(C)c2)C1 (centres undefined)	.	8	9	.	.	.	.
COc1ccc(-c2cc(C(=O)O)c3ccccc3n2)c(OC)c1	-15	2	10	2	2	.	.
Cc1cc(O)c(-c2cc(O)c(C)cc2O)cc1O	13	-28	134*	-1	16	.	.
COc1cccc(NC(=O)CSc2nc3sc4c(c3c(=O)[nH]2)CCC(C)C4)c1 (centres undefined)	.	15	10	.	.	.	.
Cc1c(/C=C/C(=O)c2ccc(Cl)s2)cnn1C	.	-10	4	13*	-19	-1	4
COC(=O)c1cc2sccc2n1CC(=O)N1CCCc2ccccc21	-15	30	5	-2	4	.	.
NC(=O)c1c(NC(=O)NC2CCCCC2)sc2c1CCCC2	.	-69	12	.	.	.	.
CC(C)/C=N/Nc1nc(-c2ccc(Br)cc2)cs1	-33	-4	9	34*	8	-2	12
Cc1cc2c(C)ccc(C)c2nc1SCC(=O)NCc1ccccc1	.	42	8	.	.	.	.
CSc1cccc(CN2CCC(CO)(Cc3ccccc3)CC2)c1	4	-46	8	16*	11	-2	-6
O=C(CN1CCC(Cc2ccccc2)CC1)Nc1ccc2c(c1)OCCO2	.	-20	9	413*	-5	-2	-9
CCOc1ccc(-c2nnn(CC(=O)NCc3ccccc3)n2)cc1	-16	-46	2	19*	-8	-2	-6
CS(=O)(=O)Nc1ccc(C(=O)N2CCN(c3ccccc3)CC2)cc1	.	30	8	56*	-5	-2	-4
COc1ccccc1OCc1nnc(SCC(=O)N2CCCc3ccccc32)o1	.	-46	13	.	.	.	.

Compound activity: PubChem BioAssay, several laboratories
